Compound activity as filed in PubChem.
Tau fluor cs = counter-screen for tau fibril formation inhibitors | tau K18 P301L Alexa594 fluorescence, heparin fibrillization | Potency, µM (highest dose often 57.7 µM), for inactives: at the top dose activity change, negative = decrease | 280,000 compounds, 0.93% hits; also: potency is read from the fitted curve at half-maximal effect; nearly all actives have a fitted effect of over 55% in size
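Human K18 P301L tau (15 uM unlabeled plus 0.24 uM Alexa 594-labeled, final) in 100 mM sodium acetate pH 7 was mixed with compound and 20 uM heparin and incubated 6 hr at 37 C.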
Tau fibril ThT = inhibitors of human tau fibril formation, thioflavin T binding; recombinant tau K18 P301L (four-repeat tau fragment), heparin-induced fibrillization, ThT fluorescence; Potency, µM (top dose mostly 57.4 µM), inactives show at the top dose activity, negative = inhibition, usual class: inhibitors; 270,000 compounds, 2.1% hits; also: potency is read from the fitted curve at half-maximal effect; nearly all actives have a fitted effect of over 55% in size
Target sequence (P10636 561-689 P618L limits assumed): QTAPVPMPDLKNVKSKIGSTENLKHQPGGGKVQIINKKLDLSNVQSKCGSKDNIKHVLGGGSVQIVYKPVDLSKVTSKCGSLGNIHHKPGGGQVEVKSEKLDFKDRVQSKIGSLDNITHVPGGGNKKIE
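Heparin-induced fibrillization of the P301L-mutant K18 repeat-domain fragment of human tau was followed by ThT binding in quantitative high-throughput format.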
Sfp PPTase inh = inhibitors of Bacillus subtilis Sfp phosphopantetheinyl transferase | Q9F4F7 | Biochemical Sfp PPTase activity, qHTS | Potency, µM, for inactives: largest response in the series, negative = inhibition, most hits filed as inhibitors | 310,000 compounds, 3.5% hits | AID 1490;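 also: the enzyme is Sfp with the accession as filed and its product quenches rhodamine fluorescence; potency is read from the fitted curve at half-maximal effect; 0% = enzyme reaction without inhibitor and -100% = no enzyme wells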
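Step 1, compound plus 15 nM Sfp-PPTase, 15 min, room temperature. Step 2, add rhodamine-CoA (5 uM) and BHQ-2-YbbR (12.5 uM). Step 3, read 525/598 nm fluorescence at 0 and 30 min.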
Coupling enz = counter-screen for Giardia aldolase inhibitors: coupling enzyme system; coupling enzyme system counterscreen, AmpLite Red fluorescence; activity change, negative = inhibition, % at 58.2 µM, hits read low; 290,000 compounds, 0.67% hits; in the data active = activity change below about -30%
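Counterscreen lacking aldolase: glyceraldehyde-3-phosphate coupling-enzyme reagent preincubated 10 min at RT with compound (at 57.5 uM final), then substrate/coupling system with AmpLite Red added; fluorescence read at 525/598 nm after 20 min RT.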
Tau fibril FP = tau fibrillization inhibition (FP); K18 P301L tau heparin fibrillization, Alexa594 FP, 6 h; Potency, µM (series often up to 57.7 µM), without a hit: at the highest dose activity, negative = inhibition, actives largely listed as inhibitors; 280,000 compounds, 0.39% hits; also: potency is read from the fitted curve at half-maximal effect; nearly all actives have a fitted effect of over 55% in size
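Read-out: fluorescence polarization of Alexa 594-labeled tau (0.24 uM), 555 nm excitation, 632 nm emission. Mixtures held 15 uM unlabeled K18 P301L, compound and 20 uM heparin, pH 7 acetate buffer, incubated 6 hr at 37 C.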
* marks the source's active call; other numbers are inactive results; u = inconclusive; x = not tested or not shown; ! = a repeat was not active; [ ] = dose if it differs, or a comment. A selection: hits, their analogues and other compounds. The true share with any hit is near 5.2%. Unless noted, calls follow the shape of the dose curve; as a rule, active = well fitted curve in the direction sought with a large enough effect; inconclusive = small, poorly fitted or top-dose-only effect, or another doubt; inactive = no such curve, though single readings can be large; an effect the other way counts as inactive or inconclusive. Unless noted, % is scaled to controls: 0 for no effect and ±100 for the full control effect.

SMILES	Tau fluor cs	Tau fibril ThT	Sfp PPTase inh	Coupling enz	Tau fibril FP
COc1cccc(CN2CCN(C(=O)c3cccc(OC)c3)CC2)c1	x	x	79µM*	-1	x
O=C(CN1CCCN(Cc2ccccc2Cl)S1(=O)=O)NCc1ccccc1	-1%	13%	x	x	4%
CC(=O)c1cccc(NC(=O)Cn2cc(C(=O)c3cccc(Cl)c3)c(=O)c3ccc(C)nc32)c1	u	-15%	x	x	u
Cc1nc(NC2CCCCC2)c2nc(-c3ccccc3)n(CCN(C)C)c2n1	-10%	-13%	8%	3	-3%
COc1cc(OC)c(C2CC(=O)N3CN(c4ccccc4C)CSC3=C2C#N)cc1OC (centres undefined)	-24%	28µM*	4µM*	-28	32µM*
CCOc1cc(CNc2ccc(O)cc2)ccc1OCc1ccc(Cl)cc1	14µM*[quencher]	16µM*	x	x	-8%
CCN(CC)C(=O)c1sc(NC(=O)c2ccncc2)c(C(=O)OC)c1C	-17%	u	28µM*	1	-5%
O=C(O)c1cccc(-n2cccc2/C=C2/NC(=O)N(c3ccc(Cl)cc3)C2=O)c1	-12%	-19%	14µM*	3	-12%
Fc1cccc(C[n+]2csc3ccccc32)c1	-23%	25µM*	20µM*	-2	u
CN1CCN(c2cc(-c3ccoc3)ncn2)CC1	x	x	u	2	x
CCC1CN(C(=O)N2CCC(C(=O)Nc3ccccc3F)CC2)c2ccccc2O1 (centres undefined)	2.5µM*[quencher]	-6%	21%	x	3%
Cc1cnc(CNc2ncncc2-c2ccccc2C)cn1	x	x	u	0	x
CCOc1ccc(OCC)c(NC(=O)CCc2c(C)nc3c(c2C)c(=O)n(C)c(=O)n3C)c1	-4%	3%	x	x	4%
CC(C)(C)OC(=O)[C@H](Cc1ccccc1)NC(=O)c1[nH]cnc1C(=O)Nc1ccc(Cl)cc1	u	15%	21%	-1	13µM*
COC(=O)/C=c1\sc2ncnn2c1=O	-14%	16µM*	10µM*	-2	14µM*
COC(=O)c1cc(Cl)c(NC(=O)c2ccc(C(C)(C)C)cc2)cc1OC	-10%	u	14µM*	-1	9%
CCOc1ccc(CCNC(=O)c2cc3c(-c4ccccc4F)nn(C)c3s2)cc1OCC	u	-20%	x	x	-17%
O=C1/C(=C\c2ccco2)SC(=S)N1C1CCCCC1	x	x	-13%	0	x
CCCCn1c(=O)[nH]c(=O)c2c1nc(-c1ccsc1)n2Cc1ccccc1	-11%	-14%	-6%	-1	-5%
O=S(=O)(c1ccccc1)C(/C=N\O)/C=C/c1ccccc1 (centres undefined)	-12%	u	50µM*	2	1%
O=C1C(=O)N2C(=C1C(=O)N1CCCCCC1)c1ccccc1CC21CCCC1	2%	-15%	14%	-18	-4%
Cc1[nH]oc(=O)c1N=Nc1c(Cl)cccc1Cl	-7%	u	-20%	9	-7%
COCc1cc(Sc2ccc(Cl)cc2)nc(C)n1	-3%	-2%	17%	4	-5%
CCCCCCCCCCCCCCCC(=O)OC[C@H](O)[C@H]1OC[C@@H](O)[C@@H]1O	x	x	5%	x	x
CCCCn1c(SCC(=O)NCc2ccco2)nc2ccc(N3CCOCC3)cc2c1=O	-2%	-7%	45µM*	-40*	-4%
SMILES	Tau fluor cs	Tau fibril ThT	Sfp PPTase inh	Coupling enz	Tau fibril FP
COc1cc(OC)cc(C2=Nn3c(nnc3-c3ccccc3OC)SC2)c1	x	x	-2%	0	x
COc1ccc(-c2nc3cnc(N4CCN(C)CC4)nc3n(Cc3cccc(OC)c3)c2=O)cc1	x	x	-22%	2	x
COc1ccccc1Oc1nc2c(c(=O)n(Cc3ccccc3F)c(=O)n2C)n1C	u	u	8.9µM*	-1	6%
N#Cc1cc(-c2ccccc2)nn1-c1ccccc1	u	u	18µM*	-41*	u
Cc1csc2nc(COC(=O)c3cccc(NC(=O)c4cccc(Cl)c4)c3)cc(=O)n12	-26%	u	x	x	u
COC(=O)Cc1ccc(NC(=S)NCCO)cc1	3%	6%	4%	1	-5%
CCOc1ccc(C2C(C(=O)Nc3ccccc3)=C(C)N=c3s/c(=C/c4cccc(OCC(=O)O)c4)c(=O)n32)cc1 (centres undefined)	-11%	-4%	79µM*	10	-1%
CC(C)C[C@H](NC(=O)c1nc[nH]c1C(=O)N[C@@H](CC(C)C)C(=O)OC(C)(C)C)C(=O)OC(C)(C)C	-22%	-12%	26%	-16	-13%
